# A selection: hits, their analogues and other compounds. The true share with any hit is near 4%.
# p53null 39C kill = p53 null cell cytotoxicity, nonpermissive temperature | H1299 p53-null (neo) cells, 39C, ATPlite viability, 24 h | Potency, µM (doses to about 46.1 µM), inactives show at the top dose activity, negative = cell killing, actives largely listed as cytotoxic | 55,000 tested, 0.97% active | AID 904;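 also: potency is read from the fitted curve at half-maximal effect; 0% = DMSO only and -100% = full killing by 100 µM tamoxifen; nearly all actives have a fitted effect of over 50% in size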
#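 Temperature-shift cytotoxicity format: compound titrations on p53-null or A138V-expressing H1299 cells held 24 hr at 39C, cell ATP then measured, AC50 from Hill model.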
# DRV1 agonist = GPR32 (DRV1) agonism, beta-arrestin recruitment; CHO-K1 GPR32 beta-arrestin PathHunter luminescence, 90 min; zero percent set by DMSO-only wells; activation, % at 76.9 µM; 48,000 tested, 2.5% active;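 active = activation of at least 60% and not above a set upper limit, about 1 call in 100 departs from these limits; inconclusive = activation of 40% to 60%, or above that upper limit; inactive = activation under 40%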; also: 0% is about no effect
# Target sequence (O75388 whole entry, looked up): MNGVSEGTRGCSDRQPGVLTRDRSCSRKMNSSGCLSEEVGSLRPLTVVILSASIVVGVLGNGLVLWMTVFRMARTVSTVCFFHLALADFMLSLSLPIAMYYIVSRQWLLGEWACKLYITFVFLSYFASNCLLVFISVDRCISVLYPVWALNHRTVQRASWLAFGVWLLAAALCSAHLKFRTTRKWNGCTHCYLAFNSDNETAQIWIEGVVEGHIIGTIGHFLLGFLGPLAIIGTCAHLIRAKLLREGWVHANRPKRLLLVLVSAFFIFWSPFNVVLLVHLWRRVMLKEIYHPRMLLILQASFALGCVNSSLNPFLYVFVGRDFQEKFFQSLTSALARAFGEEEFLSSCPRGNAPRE
#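 Agonism was scored as beta-arrestin recruitment to ProLink-fused GPR32 in stably transfected CHO-K1 cells, giving a chemiluminescent beta-Gal signal; compounds were incubated 90 min at 37 °C.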
# GALC G270D up = galactocerebrosidase G270D activity enhancement, cell-based; Potency, µM (doses to about 57.5 µM), most hits filed as activators; 45,000 tested, 0.1% active; 145M-Twi-hGALC-G270D cells (Twitcher mouse brain line with human GALC G270D), HMU-beta-Gal fluorescence, 48 h; also: potency is read from the fitted curve at half-maximal effect; 0% is about no effect; nearly all actives have a fitted effect of over 65% in size
#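 Live 145M-Twi cells (Twitcher mouse brain-derived, GALC-null) stably expressing human GALC-G270D, with a wild-type GALC line, were compound-treated. Residual GALC activity was then read as fluorescence from 0.1 mM final HMU-β-gal at pH 5.2; higher signal means activation.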
# SKOV3 invasion = blocks SKOV3ip1 adhesion and invasion in omental model; SKOV3ip1-GFP adhesion/invasion on 3D omental model, fluorescence; Potency, µM (titrated, usually from 45.8 µM), without a hit: at the top dose activity change, negative = inhibition, actives largely listed as inhibitors; 46,000 tested, 0.1% active; AID 1963576;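 also: potency is read from the fitted curve at half-maximal effect; plate controls were DMSO wells for no effect and tomatine positive control wells for full effect; nearly all actives have a fitted effect of over 65% in size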
#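 Primary human omental fibroblast/mesothelial 3D culture pre-formed 48 h. SKOV3ip1-GFP cells added with compounds (0.36-46 umol/L), incubated 2 h RT/16 h 37 C, fixed; GFP cells quantified at 488/509 nm.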
# NTMT1 inhibitor = blocks human N-terminal methyltransferase 1 activity; NTMT1 MTase-Glo SAH luminescence, purified enzyme; Potency, µM (series often up to 114 µM), without a hit: at the highest dose activity change, negative = inhibition, hits mostly inhibitors; 59,000 tested, 2.5% active; AID 1645870;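 also: potency is read from the fitted curve at half-maximal effect; plate controls were DMSO vehicle for no effect and no enzyme for full effect; nearly all actives have a fitted effect of over 65% in size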
# Target sequence (Q9BV86 whole entry, looked up): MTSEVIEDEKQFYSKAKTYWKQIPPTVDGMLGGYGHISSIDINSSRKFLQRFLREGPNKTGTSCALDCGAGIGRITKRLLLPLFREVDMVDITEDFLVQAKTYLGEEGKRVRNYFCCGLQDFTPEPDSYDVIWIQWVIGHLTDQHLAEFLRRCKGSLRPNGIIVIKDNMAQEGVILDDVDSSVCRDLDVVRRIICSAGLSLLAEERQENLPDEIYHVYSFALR
# p53null 32C kill = p53 null cell cytotoxicity, permissive temperature. H1299-neo p53 null cells, ATP luminescence, 24 h, 32C. Potency, µM (series often up to 46.1 µM), for inactives: at the highest dose activity change, negative = cytotoxicity, most hits filed as cytotoxic. 55,000 tested, 0.62% active. AID 903;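 also: potency is read from the fitted curve at half-maximal effect; 0% = DMSO only and -100% = full killing by 100 µM tamoxifen; nearly all actives have a fitted effect of over 55% in size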
#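 Cytotoxicity: H1299-neo (no p53), 32C, 24 h treatment. Concentrations up to 46 uM. Readout cellular ATP, luminescence. Normalization to DMSO basal and tamoxifen 100 uM maximal kill.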
# Starred values were filed as active, the others as inactive; i = inactive; ? = inconclusive; nt = not tested or not shown; ! = not confirmed by another sample; [ ] = another dose, or the depositor's remark. Unless noted, calls follow the shape of the dose curve; as a rule, active = well fitted curve in the direction sought with a large enough effect; inconclusive = small, poorly fitted or top-dose-only effect, or another doubt; inactive = no such curve, though single readings can be large; an effect the other way counts as inactive or inconclusive.
SMILES,p53null 39C kill,DRV1 agonist,GALC G270D up,SKOV3 invasion,NTMT1 inhibitor,p53null 32C kill
COc1ccccc1Nc1c2c(nc3ccc(NC(=O)c4ccc(OC)c(OC)c4)cc13)CCCC2,22µM*,7,?,?,-5%,?
COc1ccccc1N1CCN(CC(O)COc2ccc(Cl)c(C)c2)CC1 (stereo unspecified),2%,118*,i,i,-21%,-5%
Cc1ccc(NS(=O)(=O)c2ccc3c(c2)NC(=O)CCS3)cc1C,-10%,?,i,i,-5%,0%
COc1ccc(Cl)cc1NC(=O)Cn1nnc(C(=O)NCc2ccc3c(c2)OCO3)c1N,-16%,112*,i,-4%,-2%,?
O=C(Cn1c(=O)oc2cc(S(=O)(=O)NCc3ccccc3)ccc21)NCc1ccc(Cl)cc1,7%,19,i,i,-1%,-2%
CCc1cccc(C)c1NC(=O)CSc1nnc(N)s1,-15%,94*,i,16%,-5%,4%
Cc1ccccc1C(=O)N1CCc2cc(-c3cccc(NC(=O)Cc4ccc5c(c4)OCO5)c3)ccc21,nt,nt,nt,nt,-1%,nt
CN(C)c1ccc(-c2ccc(=O)n(CC(=O)NCCc3ccccc3)n2)cc1,nt,nt,nt,nt,15%,nt
COc1ccc(NC(=O)Cn2c(=O)oc3ccccc32)cc1,18%,-10,i,23%,89µM*,3%
COC12CC3C(C(C)C1=CC(=O)O2)C(O)C(OC(C)=O)C1C(C)(C)C(OC(C)=O)CCC31C (stereo unspecified),nt,nt,nt,nt,4%[29.8 µM],nt
Cc1ccc2nc3sc(C(=O)NCCCN(C)C)cc3cc2c1,nt,nt,nt,nt,-7%[57.5 µM],nt
CCOC(=O)CSc1nc2ccc(NC(=O)c3ccc(Cl)cc3)cc2s1,-29%,?,i,-4%,12%,?
CCCOc1ccccc1C(=O)N1CCC(c2nc3ccccc3s2)CC1,-2%,104*,i,-2%,-15%,15%
Cc1cc(Nc2cccc(Cl)c2)nc2ccc(NC(=O)c3cccnc3)cc12,25µM*,60*,i,i,?,?
CC(C)=CCC/C(C)=C/CCC1(C)Oc2c(c(O)cc3c2CN(C(CCC(=O)O)C(=O)O)C3=O)CC1O (stereo unspecified),nt,nt,nt,nt,12%[29.8 µM],nt
Cc1ccc(CCNC(=O)c2cc3c(s2)-c2c(C)cccc2OC3)cc1,-2%,0,i,-20%,89µM*,2%
CCc1ccccc1NS(=O)(=O)c1ccc2[nH]cc(C(=O)NC3CCCC3)c(=O)c2c1,34%,106*,i,14%,3%,-10%
CNC[C@H](O)c1ccc(O)c(O)c1,nt,-2,i,5%[92.2 µM],55µM*!,nt
CCOC(=O)CSc1nc2ccc(NC(=O)c3cccc(F)c3)cc2s1,8%,73*,i,-5%,4%,-17%
CCCc1c(OCCCCc2nn[nH]n2)ccc(C(C)=O)c1O,nt,87*,i,nt,20%[57.5 µM],nt
Cc1cccc2c1-c1sc(C(=O)NCc3ccccc3Cl)cc1CO2,?,-18,i,-28%,10%,-6%
Cc1cccc(NC(=O)Nc2ccc(F)cc2)n1,?,-11,i,2%,-3%,?
CC(C)OCc1cc(CN2CCN(c3ccccc3)CC2)c(O)c2ncccc12,1.3µM*,-8,i,6%,6%,?
O=C(Nc1c(-c2cccs2)nc2ccccn12)c1ccc(Cl)cc1,nt,nt,nt,nt,1%[57.5 µM],nt
COc1ccc(Cn2c(C(=O)O)c(CNCCc3ccco3)c3ccc(C)cc32)cc1,0%,104*,i,i,-3%,-9%
SMILES,p53null 39C kill,DRV1 agonist,GALC G270D up,SKOV3 invasion,NTMT1 inhibitor,p53null 32C kill
Cc1ccc2nc(-c3ccccc3F)c(Nc3ccc(Cl)cc3)n2c1,20µM*,-13,i,i,-20%,36%
Cc1nc2c(c(C)nn2-c2ccccc2)c(C)c1CCC(=O)NCCc1ccccc1,-12%,-7,i,0%,8%,-11%
COCCCNC(=O)c1c(NC(=O)c2nc(S(C)(=O)=O)ncc2Cl)sc2c1CCCC2,2%,-4,i,-3%,-9%,-8%
CONC(=O)c1ccccc1Nc1cc(Nc2cc(C)nn2C(C)C)ncc1Cl,nt,nt,nt,nt,-8%,nt
Cn1cncc1[C@@](N)(c1ccc(Cl)cc1)c1ccc2c(c1)c(-c1cccc(Cl)c1)cc(=O)n2C,nt,nt,nt,-2%,22µM*!,nt
CC(CN1c2ccccc2Sc2ccccc21)N(C)C (stereo unspecified),nt,108*!,i,nt,?,nt
CCc1ccc(NC(=O)COC(=O)CCCC2=NS(=O)(=O)c3ccccc3N2)cc1,-1%,64*,i,i,-12%,-8%
Cc1oc(-c2ccc(Cl)cc2)nc1CN1CCCC(C(=O)NCCc2ccc(Cl)cc2)C1 (stereo unspecified),-24%,43,i,4%,-2%,-4%
Cc1ccccc1NS(=O)(=O)c1ccc2c(c1)NC(=O)CCS2,-14%,43,i,i,8%,-5%
Cc1cc(C)c2c(N)c(C(=O)Nc3ncc(C)s3)sc2n1,1µM*,nt,nt,nt,nt,0.89µM*
COc1cc(N)c(Cl)cc1C(=O)OCCN1CCCCC1,nt,-4,nt,nt,nt,nt
CCc1ccc(N(CC(C)C)S(=O)(=O)c2ccc(OCC3CCOCC3)c(CO)c2)cc1,nt,nt,nt,nt,-2%,nt
COc1ccccc1NC(=O)Cn1nnc(C(=O)NCc2ccc3c(c2)OCO3)c1N,-1%,42,i,i,5%,3%
COC(=O)c1ccc(O)c2ncc(N3CC[C@H](N)C3)cc12,nt,nt,nt,nt,4%,nt
FC(F)(F)c1ccc(CSc2nc3ncc(Br)cc3[nH]2)cc1,nt,nt,nt,nt,6%[57.5 µM],nt
O=C(Nc1cccc(C(F)(F)F)c1)C1CCN(c2nnc(-n3cccc3)s2)CC1,11%,94*,i,-2%,5%,-19%
N#Cc1c(-n2ncnc2-c2cccc(Br)c2)sc2c1CCCCC2,-10%,13,i,i,?,1%
Oc1cc(CNC(=S)/C=C/c2cc(O)c(O)c(Br)c2)cc(O)c1O,nt,nt,nt,nt,45µM*,nt

# Screening data from PubChem BioAssay.
